Experimental data: ChEMBL document CHEMBL1157539, “Thousands of chemical starting points for antimalarial lead identification” (Nature, 2010)

Tests used:
Assay type in all cases: functional
[1] = tested on: Plasmodium falciparum; test: GSK_TCMDC: Inhibition of Plasmodium falciparum 3D7 in whole red blood cells, using parasite LDH activity as an index of growth. Test compounds present at 2uM
[2] = tested on: Plasmodium falciparum; test: GSK_TCMDC: Inhibition of Plasmodium falciparum Dd2 in whole red blood cells, using parasite LDH activity as an index of growth. Test compounds present at 2uM
[3] = tested on: HepG2; test: GSK_TCMDC: Percent inhibition of human HepG2 cell line. Test compounds present at 10uM.

COc1cccc(CNC(=O)c2ccnc(-c3cccc(CN(C)C4CCN(C)CC4)c3)c2)c1.O=C(O)C(F)(F)F
Inhibition [1]: 100% | Inhibition [2]: 46% | Inhibition [3]: 19%

CCC(C)c1ccc(O)c(NC(=O)c2cncc(Br)c2)c1 (stereo not drawn)
Inhibition [1]: 100% | Inhibition [2]: 16% | Inhibition [3]: 0%

CC(C)Sc1nc2c(c(=O)n1Cc1ccco1)C1(CCCCC1)Cc1ccccc1-2
Inhibition [1]: 100% | Inhibition [2]: 99% | Inhibition [3]: 10%

Fc1cc(Cl)ccc1Nc1ccnc2cc(-c3ccc(CN4CCCCC4)o3)ccc12
Inhibition [1]: 100% | Inhibition [2]: 99% | Inhibition [3]: 16%

COc1ccc(Oc2ccccc2CNCC2CCN(CC3CCCCC3)CC2)cc1.O=C(O)C(F)(F)F
Inhibition [1]: 85% | Inhibition [2]: 28% | Inhibition [3]: 34%

COc1ccc(N2C(=O)c3c(c4ccccc4n3C)C2c2ccccc2O)cc1 (stereo not drawn)
Inhibition [1]: 96% | Inhibition [2]: 91% | Inhibition [3]: 32%

CC(Oc1ccc(Cl)cc1)C(=O)Nc1cc(C(F)(F)F)ccc1N1CCOCC1 (stereo not drawn)
Inhibition [1]: 97% | Inhibition [2]: 97% | Inhibition [3]: 14%

O=C(/C=C/c1cccc2c1OCO2)Nc1ccnc2ccncc12
Inhibition [1]: 90% | Inhibition [2]: 35% | Inhibition [3]: 17%

COC(=O)c1ccc(OCC(C)NCC(O)c2cccc(C(F)(F)F)c2)cc1.O=C(O)/C=C/C(=O)O (stereo not drawn)
Inhibition [1]: 94% | Inhibition [2]: 81% | Inhibition [3]: 6%

Cc1cc(N/N=C/c2ccccc2[N+](=O)[O-])c2cc(C(F)(F)F)ccc2n1
Inhibition [1]: 97% | Inhibition [2]: 39% | Inhibition [3]: 0%

O=C(Nc1ccc2ccccc2c1)N1CCC(NCc2cccc([N+](=O)[O-])c2)CC1.O=C(O)C(F)(F)F
Inhibition [1]: 98% | Inhibition [2]: 0% | Inhibition [3]: 0%
